Screening data from PubChem BioAssay.
ERG Ets-DNA blk = inhibitors of human ERG Ets domain-DNA interaction; P11308; fluorescence polarization, His-ERG Ets domain / labelled DNA; Potency, µM (series often up to 76.9 µM), inactives show at the top dose FP activity, negative = inhibition, actives largely listed as inhibitors; actives 0.028% (n = 370,000); AID 624246; active means well fitted inhibition curve with a large enough effect in the polarisation, with a control signal flat; inconclusive means small, poorly fitted or top-dose-only effect, or effect the other way, or a change in a side signal; inactive means no such curve, though single readings can be large or run the other way; the % refers to the polarisation;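 further: polarization taken with two DNA probes labelled with fluorescein and Texas red; % of control where 0% means no effect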
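His-tagged ERG Ets domain (1 uM in the protein solution; 300mM KCl, 50mM Tris-HCl, 1mM EDTA, 1mM DTT, pH 7.5) received compound, then a probe mix of 5 nM fluorescein-DNA and 100nM Texas-615-DNA. Fluorescence polarization was read for both dyes.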
TRb-SRC2 inh = inhibitors of human thyroid hormone receptor beta-SRC2 interaction; TRbeta-SRC2 peptide binding, fluorescence polarization; receptor liganded with 1 µM T3; Potency, µM (titrated, usually from 106 µM), for inactives: top-dose activity change, negative = inhibition, usual class: inhibitors; actives 0.065% (n = 280,000);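 further: plate controls were bound peptide for no effect and peptide without receptor for full effect; nearly all actives have a fitted effect of over 50% in size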
Target sequence (P10828 whole entry, looked up): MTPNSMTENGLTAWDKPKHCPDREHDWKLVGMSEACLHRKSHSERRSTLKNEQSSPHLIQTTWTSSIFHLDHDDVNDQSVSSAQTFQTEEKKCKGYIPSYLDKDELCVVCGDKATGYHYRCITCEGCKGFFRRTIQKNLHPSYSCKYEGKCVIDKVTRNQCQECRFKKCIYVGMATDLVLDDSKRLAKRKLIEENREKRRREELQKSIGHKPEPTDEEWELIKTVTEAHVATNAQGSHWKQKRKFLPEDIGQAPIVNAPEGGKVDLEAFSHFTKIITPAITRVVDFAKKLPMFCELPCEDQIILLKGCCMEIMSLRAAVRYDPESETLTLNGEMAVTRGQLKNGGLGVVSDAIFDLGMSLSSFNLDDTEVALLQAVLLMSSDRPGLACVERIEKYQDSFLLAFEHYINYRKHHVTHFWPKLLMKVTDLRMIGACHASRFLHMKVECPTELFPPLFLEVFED
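Assay buffer: 20 mM Tris-HCl, 100 mM NaCl, 10% glycerol, 1 mM EDTA, 0.01% NP-40, 1 mM DTT, 1 uM T3, 5% DMSO; TRb LBD 0.6 uM, Texas Red SRC2 20 nM; FP after 5 hr.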
RECQ1 inh = inhibitors of human RECQ1 DNA helicase; actives 0.54% (n = 240,000); AID 2549; Potency, µM (top dose mostly 57.3 µM), inactives show top-dose activity, negative = inhibition, usual class: inhibitors; RECQ1 DNA unwinding, red fluorescence kinetic read; P46063;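 further: plate controls were vehicle for no effect and no enzyme for full effect; nearly all actives have a fitted effect of over 30% in size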
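RECQ1T1 50 nM; forked duplex (20 bp + 30-nt ss tails) 200 nM, ATP 2 mM final; pH 8.0, 2 mM MgCl2, 2.5 ug/ml poly(dI-dC); 15 min compound preincubation; discontinuous kinetic read over 2 h at RT.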
TexasRed fluor = counter-screen for TRb-SRC2 inhibitors: fluorescence interference; AID 1479; actives 0.29% (n = 280,000); Potency, µM (highest dose often 106 µM), for the others: at the highest dose fluorescence change, negative = quenching; TRb/SRC2 Texas Red total fluorescence interference; active means well fitted curve in either direction with a large enough effect; inconclusive means small, poorly fitted or top-dose-only effect; further: on the % scale 0 is the no-effect control and ±100 the full control effect
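Human TRb ligand-binding domain at 0.6 uM with 20 nM Texas Red SRC2 peptide in Tris buffer containing 1 uM T3 and 5% DMSO, incubated with compound 5 h at ambient temperature. Total fluorescence (555/632 nm) calculated as parallel + 2 × perpendicular.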
RGS12 GoLoco inh = RGS12 GoLoco-Gai1 interaction inhibition. actives 0.44% (n = 230,000). AID 880. Gai1:RGS12 GoLoco peptide FP, rhodamine, 10 min. Potency, µM (highest dose often 61.6 µM), without a hit: at the top dose activity, negative = inhibition, most hits filed as inhibitors. P63096; active means well fitted inhibition curve with a large enough effect, not every such curve was filed as active; inactive means no such curve, though single readings can be large or run the other way; further: on the % scale 0 is the no-effect control and ±100 the full control effect; nearly all actives have a fitted effect of over 30% in size
Target sequence (P63096 whole entry, looked up): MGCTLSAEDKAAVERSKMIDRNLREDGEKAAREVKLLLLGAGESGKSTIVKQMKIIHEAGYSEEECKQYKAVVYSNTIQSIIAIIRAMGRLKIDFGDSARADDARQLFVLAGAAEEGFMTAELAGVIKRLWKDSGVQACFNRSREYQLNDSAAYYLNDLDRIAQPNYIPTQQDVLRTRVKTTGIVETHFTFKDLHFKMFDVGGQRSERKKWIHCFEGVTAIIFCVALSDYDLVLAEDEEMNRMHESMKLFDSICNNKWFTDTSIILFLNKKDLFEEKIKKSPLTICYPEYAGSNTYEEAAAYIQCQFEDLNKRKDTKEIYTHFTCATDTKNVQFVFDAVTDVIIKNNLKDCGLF
BLM helicase inh = blocks DNA unwinding by human BLM helicase; actives 0.2% (n = 350,000); AID 2528; recombinant BLM DNA unwinding, fluorescence dequenching; P54132; Potency, µM (series often up to 56.1 µM), for the others: at the highest dose activity change, negative = inhibition, usual class: inhibitors;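 further: plate controls were vehicle for no effect and no enzyme for full effect; nearly all actives have a fitted effect of over 35% in size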
Active calls of the source: *; i = inactive; ? = inconclusive; . = not tested or not shown; ! = not confirmed by another sample; [ ] = dose if it differs, or a comment. A selection: hits, their analogues and other compounds. The true share with any hit is near 0.71%. Unless noted, the call rests on the fitted dose curve; in most records, active means well fitted curve in the direction sought with a large enough effect; inconclusive means small, poorly fitted or top-dose-only effect, or another doubt; inactive means no such curve, though single readings can be large; an effect the other way counts as inactive or inconclusive. Potency means the concentration at half of the fitted maximal effect.

SMILES	ERG Ets-DNA blk	TRb-SRC2 inh	RECQ1 inh	TexasRed fluor	RGS12 GoLoco inh	BLM helicase inh
COc1ccc(-n2c(=O)c(-c3cc(F)cc(F)c3)nc3cnc(N(C)C)nc32)cc1	.	.	-0.2%	.	-1.0%	1.0%
O=C(Oc1ccccc1)N1CCC2(CC1)CCN(c1ccncc1)CC2	.	.	-2.9%	.	2.82µM*	2.9%
O=C(Oc1cccc(/C=N/Nc2nc(Nc3ccccc3)nc(N3CCOCC3)n2)c1)c1ccco1	-0.6%	1.6%	22.4µM*	-0.3%	12.1%	-7.4%
Cc1ccc(C)c(NS(=O)(=O)c2cc3c(cc2Cl)NC(=O)CO3)c1	7.1%	-4.3%	.	-3.4%	.	-11.2%
O=C(Cn1c2[n+](c3ccc(C(F)(F)F)cc31)CCCCC2)Nc1ccc(Br)cc1	1.7%	14.8%	-3.7%	-2.7%	17.8µM*	-1.3%
CC(C)c1ccc(C(C)C)cc1	.	3.7%[201 µM]	.	-2.7%[201 µM]	.	.
O=C(NCc1cccc(F)c1)C1CCN(C(=O)c2sccc2-n2cccc2)CC1	-1.1%	-5.7%	i	25.1µM*![quencher]	4.4%	-2.4%
CCCCCCCCCCCCCCC(=O)OC	.	0.8%[201 µM]	.	-2.0%[201 µM]	.	.
CCC(=O)Nc1cc2c(cc1C(=O)c1ccccc1)OCCO2	2.6%	?	-17.2%	28.2µM*[fluorescent]	99.3%	-4.8%
CCCCn1c(SCC(=O)NCc2ccccc2)nc2ccc(N3CCOCC3)cc2c1=O	3.1%	-18.2%	-12.8%	0.1%	-1.2%	-6.5%
COC(=O)c1ccc(NC(=O)C(=O)NCCc2csc(-c3ccc(C(F)(F)F)cc3)n2)cc1	-2.8%	-6.2%	.	3.3%	.	-0.5%
CC(C)C[C@H](NC(=O)[C@@H](Cc1c[nH]c2ccccc12)NC(=O)[C@H](Cc1ccc(O)cc1)NC(=O)[C@H](CO)NC(=O)[C@H](Cc1c[nH]c2ccccc12)NC(=O)[C@H](Cc1cnc[nH]1)NC(=O)[C@@H]1CCC(=O)N1)C(=O)N[C@@H](CCCN=C(N)N)C(=O)N1CCC[C@H]1C(=O)NCC(N)=O	.	-1.2%	-4.6%	-3.9%	.	2.3%
COc1cc(-c2csc(N3CCOCC3)n2)cc(OC)c1OC	-10.3%	-4.6%	i	-18.5%	9.3%	-11.8%
O=C(O)c1ccc(COc2ccccc2/C=C2/NC(=O)N(c3cccc(Cl)c3)C2=O)cc1	-5.3%	7.5%	?	-0.5%	29.8%	20µM*
CCc1nn(-c2ccccc2)c2nc(-c3ccccc3OC)c3cc(OC)c(OC)cc3c12	-0.8%	-14.0%	.	0.141µM*[quencher]	.	-8.2%
Cc1ccc(NC(=O)Cn2c(=O)n(Cc3ccco3)c(=O)c3sc4ccccc4c32)c(C)c1	-1.8%	-6.4%	.	-0.5%	.	-1.9%
C[C@@H]1CCN(C(=O)[C@H](CCCNC(=N)N)NS(=O)(=O)c2cccc3c2NC[C@H](C)C3)[C@@H](C(=O)O)C1	.	-0.7%	.	-2.6%	-3.9%	-12.1%
CCc1nn2c(-c3ccccc3OC)ccnc2c1-c1ccc(F)cc1	-0.2%	-9.3%	.	8.91µM*[quencher]	.	-8.7%
Cc1c(N/N=C(\C#N)C(=O)c2ccccc2)c(=O)n(-c2ccccc2)n1C	5.3%	-12.3%	-6.4%	2.24µM*[quencher]	-1.3%	-10.0%
O=C1c2ccccc2-c2onc3ccc(NCCCn4ccnc4)c1c23	.	15.8µM*	28.2µM*	44.7µM*[fluorescent]	i	35.5µM*
C[C@H](Cc1ccc(O)c(O)c1)[C@@H](C)Cc1ccc(O)c(O)c1	.	12.2%	2.51µM*	-2.1%	11.0%	.
Cc1cccc(NC(=O)Cn2c(=O)n(Cc3ccccc3)c(=O)c3sc4ccccc4c32)c1	1.1%	-27.7%[53 µM]	.	25.1µM*[quencher]	.	-2.0%
CCOC(=O)NC(=O)C(/C=N/c1sccc1C(=O)OC)=C(\C)O	-21.0%	?	14.1µM*	26.4%	9.5%	-1.5%
C[n+]1ccc(/C=C/c2ccc(Br)cc2)cc1	3.5%	-1.2%	-5.9%	-1.2%	20µM*	20.6%
C1CCCNCC1	.	8.5%	-1.1%	-2.2%	22.4µM*	.
SMILES	ERG Ets-DNA blk	TRb-SRC2 inh	RECQ1 inh	TexasRed fluor	RGS12 GoLoco inh	BLM helicase inh
O=c1nc2ccccc2c2n1CC(CN1CCN(c3ccccc3)CC1)N2 (configuration not stated)	.	3.0%	-5.8%	0.1%	7.1%	.
CC1Cc2cc(S(=O)(=O)NCc3ccc(N(C)C)cc3)ccc2N1C(=O)C1CCC1 (configuration not stated)	4.3%	-11.3%	.	22.4µM*[quencher]	.	-1.5%
Nc1c(C(=O)Nc2ccccc2Br)sc2nc(-c3cccs3)ccc12	-1.5%	9.2%	.	-22.2%	.	-9.9%
CCc1ccc(NC(=O)C(=O)NCC(c2cccnc2)N2CCN(C)CC2)cc1 (configuration not stated)	1.6%	-20.3%	.	-82.4%	.	-17.7%
CC1(C)CC(OC(=O)CCCCCCCCC(=O)OC2CC(C)(C)NC(C)(C)C2)CC(C)(C)N1	.	-1.5%[201 µM]	.	-1.3%[201 µM]	.	.
C=C1C2c3ccccc3C(CC2(C)O[Si](C)(C)C)N1C(=O)OC (configuration not stated)	.	-1.8%[11.2 µM]	1.8%[11.5 µM]	-1.4%[11.2 µM]	-3.0%[14.2 µM]	0.0%[12.4 µM]
Cc1ccc(CNC(=O)CCN2C(=O)C(C)Oc3ccc(C)cc32)cc1 (configuration not stated)	8.0%	-16.6%[53 µM]	.	35.5µM*[quencher]	.	2.3%
COc1cccc2c1C(=O)c1c(O)c3c(c(O)c1C2=O)C[C@](O)(C(=O)CO)C[C@@H]3O[C@H]1C[C@H](N)[C@@H](O)[C@H](C)O1	.	2.6%	.	0.7%	-1.4%	4.7%
COc1cccc(NC(=O)C(=O)NCC(c2cccnc2)N2CCN(c3ccccc3)CC2)c1 (configuration not stated)	2.9%	-17.1%	.	100µM*[quencher]	.	-11.4%
Nc1c(C(=O)Nc2nc3ccccc3s2)sc2nc(-c3cccs3)ccc12	1.6%	?	i	31.6µM*[quencher]	56.2%	3.5%
CC1(C)Cc2c(C#N)c(N)n(-c3ccccc3)c(=S)c2CO1	-3.5%	-2.0%	-2.9%	-1.6%	-12.5%	-7.4%
O=C(O)CCCCCCC(=O)O	.	0.9%[201 µM]	.	2.9%[201 µM]	.	.
O=C(Nc1cccc(C(F)(F)F)c1)C1CCCN(c2ncccn2)C1 (configuration not stated)	3.6%	-0.8%	-10.0%	-4.3%	2.1%	-6.2%
O=C(NCC(c1cccnc1)N1CCc2ccccc21)c1ccc(F)cc1 (configuration not stated)	2.4%	?	.	0.0794µM*[quencher]	.	-1.0%
CCN1/C(=C/C=C/c2oc3ccc(-c4ccccc4)cc3[n+]2CC)Oc2ccc(-c3ccccc3)cc21	31.6µM*	5.8%	-18.4%	-2.4%	-195.9%	22.4µM*
Cc1ccc(Cl)cc1N1CCN(C(=O)c2ccc(CS(=O)(=O)c3ccc(Br)cc3)o2)CC1	8.6%	-6.9%	.	1000µM*[quencher]	.	-4.1%
CC(=O)N1CCN(c2ccc(NCc3ccc4c(c3)OCO4)cc2)CC1	-7.6%	39.8µM*	-0.9%	11.8%	-38.6%	-10.0%
Cc1cc(C)c(NC(=O)CSc2nc3nc(C)cc(C)n3n2)c(C)c1	122.9%	-8.7%	.	20µM*[quencher]	.	-2.1%
C[C@H]1C=C(C(=O)NCc2ccccc2)O[C@@H](OCc2ccc(CO)cc2)C1	-3.4%	3.9%	?	0.2%	2.1%	-0.8%
COc1ccc2nc3ccccc3nc2c1N	0.6%	-26.5%	-0.9%	?	-16.9%	?
